Where “and” joins values, the source holds several entries; their conditions need not be identical. Equal entries are not always repeated. Results filed as inconclusive are left out. Calls of active or inactive are those of the source. Unless noted, calls come from the whole dose curve; as a rule, active = well fitted curve in the direction sought with a large enough effect; inconclusive = small, poorly fitted or top-dose-only effect, or another doubt; inactive = no such curve, though single readings can be large; an effect the other way counts as inactive or inconclusive.
Experiments:
[1] = Cell Viability - MRC5 (AID 434; calls by dose curve;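 note: potency is the fitted concentration of half-maximal effect; cells exposed to compound for 40 hours at 37 °C; potency reflects cytotoxicity seen as loss of intracellular ATP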); conditions: MRC5 lung fibroblast viability, qHTS
In short: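 Decrease in intracellular ATP, quantified by luciferase light output, reflects compound toxicity toward MRC5 cells exposed for 40 hr in complete culture medium. Concentration-response curves, scaled between DMSO and 100 uM tamoxifen, gave AC50 values.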

[2] = target: Mitogen-activated protein kinase 10 (Mus musculus) (UniProt Q61831); test: JNK3 AlphaScreen Assay (AID 530; active = well fitted curve in either direction with a large enough effect, not every such curve was filed as active;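 note: kinase came from lysate of stimulated human HepG2 cells; signal reports phosphorylation of biotinylated GST-cJun 1-79 at Ser73 with 10 µM ATP; % is set by controls: 0 for no effect and ±100 for the full control effect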); conditions: JNK3 lysate, c-Jun phosphorylation; series mostly up to 57.1 µM
In short: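 Phosphorylation of biotinylated GST-cJun(1-79) at Ser73 is measured by AlphaScreen proximity luminescence. Enzyme is JNK3 in HepG2 lysates activated with interleukin-1beta and tumor necrosis factor alpha; ATP is 10 uM final.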

[3] = Cell Viability - N2a (AID 540); conditions: N2a mouse neuroblastoma cell viability; activity change, negative = cytotoxicity: at 92.2 µM (top of the series);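 note: cells exposed to compound for 40 h at 37 °C; nearly all actives have a fitted effect of over 45% in size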; note: potency is the fitted concentration of half-maximal effect;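 for activity change, negative = cytotoxicity: plate controls were DMSO alone for no effect and tamoxifen control for full effect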
In short: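 Cytotoxicity was scored as loss of cellular ATP in N2a cells, a mouse neuroblastoma line. Compounds are applied in a qHTS concentration series for 40 hr at 37 °C.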

[4] = Cellular Toxicity (caspase-3) HepG2 (AID 654); conditions: HepG2 caspase-3 activation, luminescence, 0% = DMSO only, 100% = tamoxifen; series mostly up to 92.2 µM;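 note: cells exposed to compound for 16 hours before reading; 0% = DMSO alone and 100% = caspase signal from 100 µM tamoxifen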
In short: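 Caspase 3/7 activation in HepG2 is measured as rising luminescence after a 16 hr treatment at 37 °C. Values are scaled between DMSO basal and 100 uM tamoxifen, and AC50 is fitted with the Hill equation.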

[5] = Cellular Toxicity (caspase-3) BJ (AID 658); conditions: BJ fibroblasts, luminescence, normalized: DMSO 0%, staurosporine 100%; series mostly up to 91.7 µM;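 note: 0% = DMSO basal and 100% = 10 µM staurosporine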
In short: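 Plated BJ cells (1000/well) rested 5 hr, received compound for 16 hr at 37 °C, then Caspase-Glo 3/7 reagent for 1 hr at room temperature before luminescence reading.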

[6] = Cellular Toxicity (caspase-3) Mesangial (AID 660); conditions: mesangial cells; Potency: caspase-3 activation; series mostly up to 91.7 µM;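 note: combined caspase 3 and 7 activity read by Caspase-Glo luminescence; cells exposed to compound for 16 h before the caspase read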
In short: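 Seed cells derived from normal human renal glomeruli, incubate 5 h, add compounds across concentrations and incubate 16 h at 37 °C. Caspase 3/7 activation is then quantified by luciferase light, with AC50 derived by Hill modeling.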

[7] = Cellular Toxicity (caspase-3) Renal Proximal Tubule (AID 667); conditions: renal proximal tubule cells; at 91.7 µM (top of the series) unless noted;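 note: cells exposed to compound for 16 hours at 37 °C before detection; 0% = DMSO basal and 100% = 10 µM staurosporine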
In short: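 Caspase 3/7 activation measured by luminescent aminoluciferin release in primary rat proximal tubule cells after 16 hr compound exposure at 37 °C. AC50 from Hill-fitted concentration-response, scaled between DMSO and 10 uM staurosporine.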

[8] = MultiTox-Fluor Cytotoxicity Assay - LYMP1-002 - Live Cells (AID 955); conditions: LYMP1-002 lymphoblastoid live-cell protease fluorescence viability; series mostly up to 46.1 µM; note: potency is the fitted concentration of half-maximal effect
In short: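 Cells were seeded at 2500 per well and incubated 5 hr. Compounds were then added for 16 hr at 37 C, followed by MultiTox-Fluor reagent for 60 min at room temperature and fluorescence reading of viable-cell protease signal.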

[9] = MultiTox-Fluor Cytotoxicity Assay - LYMP1-003 - Live Cells (AID 962); conditions: LYMP1-003 lymphoblastoid cells, MultiTox-Fluor live-cell protease fluorescence; series mostly up to 92.2 µM; note: potency is the fitted concentration of half-maximal effect
In short: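 Acute cytotoxicity is scored as a drop in live-cell protease activity in human lymphoblastoid LYMP1-003 cells after 16 hr compound exposure at 37 C. AC50 values come from Hill-equation modelling of concentration-response data.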

[10] = Cell Viability - LYMP2-003 (AID 965); conditions: LYMP2-003 lymphoblastoid cell viability; series mostly up to 92.2 µM;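 note: cells exposed to compounds for 24 h before reading; nearly all actives have a fitted effect of over 50% in size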; note: potency is the fitted concentration of half-maximal effect;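 for activity change, negative = cytotoxicity: 0% = DMSO only and full effect = 92 µM tetraoctylammonium bromide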
In short: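 CellTiter-Glo luminescence quantified ATP loss after 24 h compound treatment of LYMP2-003 lymphoblastoid cells at 37 C. Titration series were fitted with the standard Hill equation to give AC50.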

[11] = Cell Viability - LYMP2-015 (AID 971); conditions: LYMP2-015 lymphoblastoid cell viability; series mostly up to 92.2 µM; note: nearly all actives have a fitted effect of over 55% in size; note: potency is the fitted concentration of half-maximal effect
In short: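 Cells are seeded at 2500 per well and incubated 5 hr at 37 C. Compounds are added across a concentration series for 24 hr at 37 C. CellTiter-Glo is added, and luminescence is read after 30 min at room temperature.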

[12] = Cell Viability - LYMP2-008 (AID 980); conditions: LYMP2-008 lymphoblastoid cell viability, qHTS; series mostly up to 92.2 µM; note: nearly all actives have a fitted effect of over 60% in size; note: potency is the fitted concentration of half-maximal effect; for activity change, negative = cytotoxicity: % is set by controls: 0 for no effect and ±100 for the full control effect
In short: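 Cells seeded at 2500/well and rested 5 hr at 37 C; compounds added over a concentration range and incubated 24 hr at 37 C; CellTiter-Glo added, 30 min at room temperature; luminescence read and AC50 fitted with Hill model.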

[13] = Cell Viability - LYMP2-016 (AID 984); conditions: LYMP2-016 lymphoblastoid cell viability, qHTS; series mostly up to 92.2 µM;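 note: cells exposed to compound for 24 hours at 37 °C; nearly all actives have a fitted effect of over 55% in size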; note: potency is the fitted concentration of half-maximal effect; for activity change, negative = cytotoxicity: % is set by controls: 0 for no effect and ±100 for the full control effect
In short: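 Cytotoxicity was scored by luminescent ATP content (CellTiter-Glo) after 24 h compound exposure at 37 C of a human lymphoblastoid line at 2500 cells/well. Concentration-response data were fitted to the Hill equation for AC50.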

[14] = qHTS assay for environmental chemicals that activate the Aryl hydrocarbon Receptor (AhR) signaling pathway (AID 651777); conditions: 1A2-DRE human hepatoma cells, luciferase, 24 h; activation: active compounds read high; note: nearly all actives have a fitted effect of over 15% in size; note: potency is the fitted concentration of half-maximal effect; for activation: % of control where 0% means no effect
In short: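 Following a 24 hr incubation with test chemicals at 37 C and 5% CO2, 1A2-DRE human hepatoma cells received One-Glo reagent; after 30 min at room temperature, luciferase output reflected CYP1A2 induction via AhR.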

[15] = Cell Viability - BJ (AID 421; calls by dose curve;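 note: potency is the fitted concentration of half-maximal effect; cells exposed to compound for 40 hours at 37 °C before readout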); conditions: BJ fibroblast viability, qHTS
In short: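 Quantitative HTS: ATP depletion in BJ cells after 40 hr compound exposure in complete culture medium, detected with CellTiter-Glo; AC50 from standard Hill fits.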

[16] = qHTS assay for small molecule agonists of the antioxidant response element (ARE) signaling pathway measured by Nrf2-dependant transcriptional activity - cell viability counter screen (AID 720653; active = well fitted curve in the direction sought with a large enough effect in the repeat runs; an effect the other way counts as inactive or inconclusive; note: potency is the fitted concentration of half-maximal effect; for max response: % is set by controls: 0 for no effect and ±100 for the full control effect); conditions: ARE-bla HepG2 viability, CellTiter-Glo ATP luminescence, 16 h; max response: active compounds read low
In short: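 ARE-bla HepG2 cells (2,000/well) rested 5 hrs at 37C/5% CO2, then exposed to compounds in DMSO for 16 hrs. Viability was read in the same wells as intracellular ATP by luminescence, 30 min at room temperature after reagent addition.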

[17] = target: Glucocorticoid receptor (Homo sapiens) (UniProt P04150); test: GR-GFP Redistribution (AID 450;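 active = compounds whose dose series gives a full or clear partial fitted curve of increased nuclear translocation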; note: potency is the fitted concentration of half-maximal effect); conditions: U2OS GR-GFP nuclear translocation, laser cytometry, 2 h
Glucocorticoid receptor (Homo sapiens), sequence (P04150 whole entry, looked up): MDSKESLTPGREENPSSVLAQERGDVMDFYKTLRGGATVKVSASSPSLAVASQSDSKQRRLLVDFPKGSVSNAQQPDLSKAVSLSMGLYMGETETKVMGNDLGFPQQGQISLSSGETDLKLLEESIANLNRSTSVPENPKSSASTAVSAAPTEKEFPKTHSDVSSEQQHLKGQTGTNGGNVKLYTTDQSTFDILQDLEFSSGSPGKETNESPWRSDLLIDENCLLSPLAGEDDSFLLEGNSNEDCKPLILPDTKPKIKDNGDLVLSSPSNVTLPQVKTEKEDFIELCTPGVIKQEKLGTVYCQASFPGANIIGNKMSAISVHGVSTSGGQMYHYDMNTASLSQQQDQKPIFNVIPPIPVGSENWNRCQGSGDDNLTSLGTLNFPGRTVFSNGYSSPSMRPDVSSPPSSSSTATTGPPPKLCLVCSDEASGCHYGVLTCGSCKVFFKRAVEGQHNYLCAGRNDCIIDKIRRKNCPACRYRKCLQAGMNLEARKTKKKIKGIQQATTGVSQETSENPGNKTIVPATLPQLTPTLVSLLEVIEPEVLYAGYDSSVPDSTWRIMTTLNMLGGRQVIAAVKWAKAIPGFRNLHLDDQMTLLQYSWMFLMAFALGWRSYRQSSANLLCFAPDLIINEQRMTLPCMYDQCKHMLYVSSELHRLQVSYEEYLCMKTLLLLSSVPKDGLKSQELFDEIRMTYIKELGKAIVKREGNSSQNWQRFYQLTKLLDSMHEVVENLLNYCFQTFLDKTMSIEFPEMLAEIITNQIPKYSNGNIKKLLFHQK

[Cd+2].[Cl-].[Cl-]
inactive: Potency [1] > 92 µM | outcome [2] | outcome [4] | outcome [5] | Potency [6] | caspase-3 activation [7] -13.6% | Potency [8] | Potency [9] | Potency [10] | Potency [13] | activation [14] 0.0733%
active: activity change, negative = cytotoxicity [3] -109% | Potency [11] 50.1 µM | Potency [12] 39.8 µM

[CH3][Hg][Cl]
active: Potency [15] 26.7 µM | Potency [1] 25.3 µM | Potency [3] 10 µM | Potency [8] 12.6 µM | Potency [9] 20 µM | Potency [10] 5.01 µM | Potency [11] 3.16 µM | Potency [12] 5.01 µM | Potency [13] 3.98 µM | Potency [16] 25.1 µM
inactive: outcome [2] | outcome [4] | outcome [5] | caspase-3 activation [7] -5.2% | activation [14] 1.1%

O=C(Nc1ccncc1)c1c(O)c2ccccc2n(Cc2ccccc2)c1=O
inactive: Potency [17] > 20.6 µM

CCOc1ccc(-n2c(O)c(C=Nc3ccc(N(CC)CC)cc3)c(=O)[nH]c2=O)cc1
inactive: Potency [17] > 20.6 µM

Cc1ccc(O)cc1C
inactive: Potency [15] > 92 µM | Potency [1] > 92 µM | activation [14] 0.215% | max response [16] -2.94%

c1ccc2cc3c(cc2c1)-c1cccc2cccc-3c12
inactive: Potency [15] > 92 µM | Potency [1] > 92 µM | activity change, negative = cytotoxicity [3] -2.25% | outcome [4] | outcome [5] | Potency [6] | caspase-3 activation [7] -4.56% | Potency [8] | Potency [9] | Potency [10] | Potency [11] | Potency [12] | Potency [13] | max response [16] -11.7% and -17%
active: Potency [14] 2.82 µM and 2.51 µM

Oc1c(Br)c(Br)c(Br)c(Br)c1Br
inactive: Potency [15] > 92 µM | Potency [1] > 92 µM | outcome [4] | outcome [5] | Potency [6] | caspase-3 activation [7] 1.89% | Potency [8] | Potency [9] | Potency [10] | Potency [11] | Potency [12] | Potency [13] | activation [14] 0.143% | max response [16] -1.75%
active: activity change, negative = cytotoxicity [3] -118%

C#CCO
inactive: Potency [15] > 92 µM | Potency [1] > 92 µM | outcome [2] | activity change, negative = cytotoxicity [3] -2.19% | outcome [4] | outcome [5] | Potency [6] | caspase-3 activation [7] -11.4% [at 91.7 µM, primary cells freshly taken from rat, solvent-only wells 0%, staurosporine 100%] | Potency [8] | Potency [9] | Potency [10] | Potency [11] | Potency [12] | Potency [13] | activation [14] 1.07% | max response [16] -2.39%

Oc1c(Cl)cc(Cl)cc1Cl
inactive: Potency [15] > 92 µM | Potency [1] > 92 µM | activation [14] 0.15% and 1.58% | max response [16] -6.96% and -8.43%

N#CSCSC#N
active: Potency [15] 14.4 µM | Potency [1] 41.4 µM | Potency [3] 25.1 µM | Potency [8] 15.8 µM | Potency [9] 39.8 µM | Potency [10] 10 µM | Potency [11] 5.01 µM | Potency [12] 7.94 µM | Potency [13] 7.94 µM | Potency [16] 44.7 µM and 39.8 µM
inactive: outcome [2] | outcome [4] | outcome [5] | Potency [6] | caspase-3 activation [7] -11.6% | activation [14] 3.48% and -14.5%

CCN(CC)CCN=C(C)c1c(O)n(-c2ccccc2OC)c(=O)[nH]c1=O
inactive: Potency [17] > 20.6 µM

FC(F)(F)c1ccc(Cl)cc1
inactive: Potency [15] > 92 µM | Potency [1] > 92 µM | outcome [2] | activity change, negative = cytotoxicity [3] 6.85% | outcome [4] | outcome [5] | Potency [6] | caspase-3 activation [7] 5.86% [at 91.7 µM, primary cells freshly taken from rat, solvent-only wells 0%, staurosporine 100%] | Potency [8] | Potency [9] | Potency [10] | Potency [11] | Potency [12] | Potency [13] | activation [14] 0.0226% and 0.781% | max response [16] 7.1% and -8.38%

Reference: PubChem BioAssay (NCATS)
